# The campaign covered roughly 2,100 compounds. About 590 (28%) were called active. About 42% were inconclusive and are not listed. The list shows a part of the results. Unmarked numbers belong to inactive results. The call rests on the fitted dose curve; in most records, active means well fitted inhibition curve with a large enough effect; inconclusive means small, poorly fitted or top-dose-only effect; inactive means flat fitted curve, though single readings scatter.
# Molecular target: DNA dC->dU-editing enzyme APOBEC-3F (Homo sapiens) (UniProt Q8IUX4)
# Sequence (Q8IUX4 whole entry, looked up): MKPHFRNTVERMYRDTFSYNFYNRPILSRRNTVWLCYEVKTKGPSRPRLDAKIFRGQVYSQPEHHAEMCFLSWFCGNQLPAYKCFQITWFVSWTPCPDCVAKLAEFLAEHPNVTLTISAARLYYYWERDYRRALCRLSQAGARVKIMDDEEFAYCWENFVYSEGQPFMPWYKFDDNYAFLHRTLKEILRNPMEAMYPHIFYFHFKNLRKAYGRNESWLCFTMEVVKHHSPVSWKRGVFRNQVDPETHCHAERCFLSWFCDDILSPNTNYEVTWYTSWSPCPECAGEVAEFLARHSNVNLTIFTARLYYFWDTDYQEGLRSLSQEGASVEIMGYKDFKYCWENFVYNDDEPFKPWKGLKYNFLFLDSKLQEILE
# Experiment: qHTS for inhibitors of Vif-A3F interactions: Cherry picks; further: nearly all actives have a fitted effect of over 70% in size;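 on max response: % of control where 0% means no effect; active compounds raise eYFP fluorescence by blocking Vif-driven A3F loss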
# Conditions: HeLa A3F-eYFP + Vif (tagged APOBEC3F with the HIV-1 protein that degrades it), eYFP fluorescence, 24 h
# Outline: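 Read-out: yellow fluorescence (ex 488 nm, em 500-530 nm) by laser-scanning cytometer after 24 h compound exposure, several concentrations, at 37 deg C. Cells: HeLa line stably co-expressing Vif and C-terminally eYFP-tagged A3F; MG132 served as positive control.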
# Potency means the concentration at half of the fitted maximal effect.
SMILES,Potency,max response [%]
N#Cc1c(NC(=O)/C=C/C(=O)O)sc2c1CCN(Cc1ccccc1)C2,,-10.7
Cc1ccc(NC(=O)c2ccc(NCCCN3CCC(C)CC3)c([N+](=O)[O-])c2)cc1F,,-24
COc1ccc2c(n1)Sc1nc3ccccc3nc1N2,4.11 µM (active),
CCOc1ccc2nc(NC(=O)c3nc(SC(C)C)ncc3Cl)sc2c1,,-25.8
CN(NC(=O)c1ccccc1)c1nc2ccccc2nc1C(F)(F)F,,-29.3
COC1=C(OC)C(=O)C(Sc2ccc3ccccc3c2)=CC1=O,,-9.94
Oc1sc(C=Nc2ccc(F)cc2)c2ccccc12,4.11 µM (active),
CCN1/C(=C\C=C(C(C)=O)C(C)=O)Sc2ccccc21,18.4 µM (active),
CC1(C)COC(Cn2c3ccccc3c3ccccc32)O1 (stereo not drawn),,-25.3
C=CCN1C(=O)/C(=C/c2ccc(O)c(OC)c2)S/C1=N/c1nccs1,,-0.164
O=C(N=c1ccn(-c2nc3ccccc3nc2NS(=O)(=O)c2ccc(Cl)cc2)cc1)c1cccs1,13 µM (active),
CCN(CC)c1cc(C)c(/C=C/c2ccnc3ccccc23)cc1C,13 µM (active),
CCCCOc1ccc(/C=C/C2=CC(C)(C)NC(=S)N2)cc1OCC,,-3.97
O=C(Nc1cc(Cl)cc2c1-c1ccc(Cl)cc1C2O)C(Cl)Cl (stereo not drawn),,-15.3
CCOC(=O)C1C(=O)C=C(/C=C/c2ccc(N(C)C)cc2)CC1c1ccccc1 (stereo not drawn),10.3 µM (active),
COc1cccc(-c2ccc3c(N)c(C(=O)c4ccc(Cl)cc4)sc3n2)c1,18.4 µM (active),
COc1cc(Cl)c(C)cc1NC(=O)CN1CCN(C(=O)C2CC2)CC1,,-14.7
COc1ccc(-n2c(O)c(/C=N/NS(=O)(=O)c3cccc([N+](=O)[O-])c3)c3ccccc3c2=O)cc1OC,17.7 µM (active),
CCn1c(CNC(=O)C23CC4CC(CC(C4)C2)C3)nnc1SCC(=O)Nc1ccc(OC)cc1,,6.03
CCCOc1ccc(NC(=O)CC2C(=O)N(c3ccc(OCC)cc3)C(=S)N2C2CC2)cc1 (stereo not drawn),,-28
COc1ccccc1OCC(=O)NNC(=O)Nc1ccc(Cl)cc1,14 µM (active),
CN1/C(=C/C=C(/C#N)C(N)=O)C(C)(C)c2ccccc21,6.27 µM (active),
O=C(CN1c2ccccc2Sc2ccccc21)NNC(=O)Nc1cccc(Cl)c1,,-28.8
C=CCOC(=O)C1=C(C)NC(C)=C(C(=O)OCC=C)C1c1cn(-c2ccccc2)nc1-c1ccco1,,0.509
Cc1cc(-n2c(C)cc(C(=O)CCl)c2C)no1,,-21.8
Cc1ccc(S(=O)(=O)N2CCCCC2CCNC(=O)C(=O)NCc2ccco2)cc1 (stereo not drawn),,-26.1
C[n+]1ccc(/C=C/c2cc[n+](C)c3ccccc23)c2ccccc21,11.6 µM (active),
CC[n+]1c(C=C2C=C(C)OC(C)=C2)sc2ccccc21,2.31 µM (active),
